Laboratory results taken from the supplement of paper PMC7411054.
Counter-ions that a name gives are not always drawn.

Experiments:
Details in all cases: treatment time: 24 h
[1] = tested on: HepG2-ACTB-RAB5A; test: lowest phenotypically active concentration; higher = less potent
Procedure, shortened: (§1)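 Two criteria together defined phenotypic activity: deviation and reproducibility. Deviation meant ≥3 of 4 wells beyond the 95th percentile of Euclidean distances in solvent control wells, and reproducibility meant a median replicate Pearson correlation above the 95th percentile of non-replicates. Wells had been treated for 24 h at 0.3, 1, 3 or 9 µM in fifteen gene-edited A549, HepG2 and WPMY1 reporter lines before live imaging.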

[2] = tested on: HepG2-CANX-COX4; test: as above
Procedure, shortened: as §1

[3] = tested on: HepG2-GM130-SQSTM1; test: as above
Procedure, shortened: as §1

[4] = tested on: HepG2-TUBA1B-RELA; test: as above
Procedure, shortened: as §1

[5] = tested on: WPMY1-ACTB-RAB5A; test: as above
Procedure, shortened: as §1

[6] = tested on: WPMY1-CANX-COX4; test: as above
Procedure, shortened: as §1

[7] = tested on: WPMY1-GM130-SQSTM1; test: as above
Procedure, shortened: as §1

[8] = tested on: WPMY1-TP53BP1-CLTA; test: as above
Procedure, shortened: as §1

[9] = tested on: WPMY1-TUBA1B-RELA; test: as above
Procedure, shortened: as §1

[10] = tested on: WPMY1-ACTB-RAB5A; test: phenotypically active (imaging signature differs from DMSO and reproducible) at any of 0.3-9 uM (binary (1 = active, 0 = inactive)); higher = active
Procedure, shortened: as §1

For O=C(CCCCCCC(=O)Nc1ccccc1)NO, the “lowest phenotypically active concentration” value [1] was 1 µM, the “lowest phenotypically active concentration” value [2] was 1 µM and the “lowest phenotypically active concentration” value [3] was ≤ 0.3 µM. For the same compound, the “lowest phenotypically active concentration” value [4] was 1 µM, the “lowest phenotypically active concentration” value [5] was 1 µM and the “lowest phenotypically active concentration” value [6] was ≤ 0.3 µM. The “lowest phenotypically active concentration” value [7] was 1 µM, the “lowest phenotypically active concentration” value [8] was 1 µM and the “lowest phenotypically active concentration” value [9] was 1 µM. The phenotypically active [10] was 1 (active).

In the case of COc1cc(C(=O)N2CCC(N3CCN(C)CC3)CC2)ccc1Nc1ncc2c(n1)N(C)c1ccccc1C(=O)N2C, the “lowest phenotypically active concentration” value [1] is reported as 1 µM, the “lowest phenotypically active concentration” value [2] is reported as 1 µM and the “lowest phenotypically active concentration” value [3] is reported as 1 µM. The “lowest phenotypically active concentration” value [4] was 1 µM, the “lowest phenotypically active concentration” value [5] was 3 µM and the “lowest phenotypically active concentration” value [6] was 3 µM. For the same compound, the “lowest phenotypically active concentration” value [7] was 1 µM, the “lowest phenotypically active concentration” value [8] was 3 µM and the “lowest phenotypically active concentration” value [9] was 1 µM. For the same compound, the phenotypically active [10] was 1 (active).

For Nc1ncn([C@@H]2O[C@H](CO)[C@@H](O)[C@H]2O)c(=O)n1 [5-Azacytidine], the “lowest phenotypically active concentration” value [1] was ≤ 0.3 µM, the “lowest phenotypically active concentration” value [2] was ≤ 0.3 µM and the “lowest phenotypically active concentration” value [3] was ≤ 0.3 µM. The “lowest phenotypically active concentration” value [4] was 1 µM, the “lowest phenotypically active concentration” value [5] was 3 µM and the “lowest phenotypically active concentration” value [6] was 3 µM. The “lowest phenotypically active concentration” value [7] was 1 µM, the “lowest phenotypically active concentration” value [8] was 3 µM and the “lowest phenotypically active concentration” value [9] was 3 µM. For the same compound, the phenotypically active [10] was 1 (active).

O=C1NCCN1CCN1CCC(c2cn(-c3ccc(F)cc3)c3ccc(Cl)cc23)CC1 [sertindole] was tested, and the “lowest phenotypically active concentration” value [1] was 9 µM, the “lowest phenotypically active concentration” value [2] was 9 µM and the “lowest phenotypically active concentration” value [3] was 3 µM. For the same compound, the “lowest phenotypically active concentration” value [4] was 3 µM, the “lowest phenotypically active concentration” value [5] was 9 µM and the “lowest phenotypically active concentration” value [6] was 3 µM. The “lowest phenotypically active concentration” value [7] was 9 µM, the “lowest phenotypically active concentration” value [8] was 9 µM and the “lowest phenotypically active concentration” value [9] was 3 µM. The phenotypically active [10] was 1 (active).

With CC(=O)O[C@@]12CO[C@@H]1C[C@H](O)[C@@]1(C)C(=O)[C@H](O)C3=C(C)[C@@H](OC(=O)[C@H](O)[C@@H](NC(=O)OC(C)(C)C)c4ccccc4)C[C@](O)([C@@H](OC(=O)c4ccccc4)[C@H]21)C3(C)C [Docetaxel] the “lowest phenotypically active concentration” value [1] was ≤ 0.3 µM, the “lowest phenotypically active concentration” value [2] was ≤ 0.3 µM and the “lowest phenotypically active concentration” value [3] was ≤ 0.3 µM. The “lowest phenotypically active concentration” value [4] was ≤ 0.3 µM, the “lowest phenotypically active concentration” value [5] was ≤ 0.3 µM and the “lowest phenotypically active concentration” value [6] was ≤ 0.3 µM. For the same compound, the “lowest phenotypically active concentration” value [7] was ≤ 0.3 µM, the “lowest phenotypically active concentration” value [8] was ≤ 0.3 µM and the “lowest phenotypically active concentration” value [9] was ≤ 0.3 µM. The phenotypically active [10] was 1 (active).

For CN1CCN(c2ccc(OC(F)(F)F)c(Nc3ncc4c(n3)-c3c(c(C(N)=O)nn3CCO)CC4)c2)CC1, the “lowest phenotypically active concentration” value [1] was ≤ 0.3 µM, the “lowest phenotypically active concentration” value [2] was ≤ 0.3 µM and the “lowest phenotypically active concentration” value [3] was ≤ 0.3 µM. For the same compound, the “lowest phenotypically active concentration” value [4] was ≤ 0.3 µM, the “lowest phenotypically active concentration” value [5] was ≤ 0.3 µM and the “lowest phenotypically active concentration” value [6] was 1 µM. For the same compound, the “lowest phenotypically active concentration” value [7] was 1 µM, the “lowest phenotypically active concentration” value [8] was ≤ 0.3 µM and the “lowest phenotypically active concentration” value [9] was ≤ 0.3 µM. For the same compound, the phenotypically active [10] was 1 (active).

With C=CC(=O)Nc1cccc(CN2C(=O)N(c3c(Cl)c(OC)cc(OC)c3Cl)Cc3cnc(NCCCCN(CC)CC)nc32)c1 [FIIN 1 hydrochloride] the “lowest phenotypically active concentration” value [1] was ≤ 0.3 µM, the “lowest phenotypically active concentration” value [2] was 3 µM and the “lowest phenotypically active concentration” value [3] was ≤ 0.3 µM. The “lowest phenotypically active concentration” value [4] was ≤ 0.3 µM, the “lowest phenotypically active concentration” value [5] was ≤ 0.3 µM and the “lowest phenotypically active concentration” value [6] was 1 µM. The “lowest phenotypically active concentration” value [7] was ≤ 0.3 µM, the “lowest phenotypically active concentration” value [8] was ≤ 0.3 µM and the “lowest phenotypically active concentration” value [9] was 1 µM. The phenotypically active [10] was 1 (active).

COc1cc([C@@H]2c3cc4c(cc3[C@@H](O[C@@H]3O[C@@H]5CO[C@@H](c6cccs6)O[C@H]5[C@H](O)[C@H]3O)[C@H]3COC(=O)[C@H]23)OCO4)cc(OC)c1O [teniposide] was tested, and the “lowest phenotypically active concentration” value [1] was ≤ 0.3 µM, the “lowest phenotypically active concentration” value [2] was ≤ 0.3 µM and the “lowest phenotypically active concentration” value [3] was ≤ 0.3 µM. For the same compound, the “lowest phenotypically active concentration” value [4] was ≤ 0.3 µM, the “lowest phenotypically active concentration” value [5] was ≤ 0.3 µM and the “lowest phenotypically active concentration” value [6] was ≤ 0.3 µM. The “lowest phenotypically active concentration” value [7] was ≤ 0.3 µM, the “lowest phenotypically active concentration” value [8] was ≤ 0.3 µM and the “lowest phenotypically active concentration” value [9] was ≤ 0.3 µM. The phenotypically active [10] was 1 (active).

In the case of CC[C@]1(O)C[C@@H]2CN(CCc3c([nH]c4ccccc34)[C@@](C(=O)OC)(c3cc4c(cc3OC)N(C=O)[C@H]3[C@@](O)(C(=O)OC)[C@H](OC(C)=O)[C@]5(CC)C=CCN6CC[C@]43[C@@H]65)C2)C1 [vincristine], the “lowest phenotypically active concentration” value [1] is reported as ≤ 0.3 µM, the “lowest phenotypically active concentration” value [2] is reported as ≤ 0.3 µM and the “lowest phenotypically active concentration” value [3] is reported as ≤ 0.3 µM. The “lowest phenotypically active concentration” value [4] was ≤ 0.3 µM, the “lowest phenotypically active concentration” value [5] was ≤ 0.3 µM and the “lowest phenotypically active concentration” value [6] was ≤ 0.3 µM. The “lowest phenotypically active concentration” value [7] was ≤ 0.3 µM, the “lowest phenotypically active concentration” value [8] was ≤ 0.3 µM and the “lowest phenotypically active concentration” value [9] was ≤ 0.3 µM. The phenotypically active [10] was 1 (active).
